Screening results deposited in PubChem BioAssay by National Center for Advancing Translational Sciences (NCATS).
PTHR1 ag = activates the human parathyroid hormone receptor PTHR1. HEK293 GP2 PTHR1 cells, GloSensor cAMP luminescence, 1 h. Potency, µM (highest dose often 115 µM), for inactives: top-dose activation, most hits filed as activators. actives 0.075% (n = 410,000); note: potency is the fitted concentration of half-maximal effect; nearly all actives have a fitted effect of over 55% in size
Target sequence (Q03431 whole entry, looked up): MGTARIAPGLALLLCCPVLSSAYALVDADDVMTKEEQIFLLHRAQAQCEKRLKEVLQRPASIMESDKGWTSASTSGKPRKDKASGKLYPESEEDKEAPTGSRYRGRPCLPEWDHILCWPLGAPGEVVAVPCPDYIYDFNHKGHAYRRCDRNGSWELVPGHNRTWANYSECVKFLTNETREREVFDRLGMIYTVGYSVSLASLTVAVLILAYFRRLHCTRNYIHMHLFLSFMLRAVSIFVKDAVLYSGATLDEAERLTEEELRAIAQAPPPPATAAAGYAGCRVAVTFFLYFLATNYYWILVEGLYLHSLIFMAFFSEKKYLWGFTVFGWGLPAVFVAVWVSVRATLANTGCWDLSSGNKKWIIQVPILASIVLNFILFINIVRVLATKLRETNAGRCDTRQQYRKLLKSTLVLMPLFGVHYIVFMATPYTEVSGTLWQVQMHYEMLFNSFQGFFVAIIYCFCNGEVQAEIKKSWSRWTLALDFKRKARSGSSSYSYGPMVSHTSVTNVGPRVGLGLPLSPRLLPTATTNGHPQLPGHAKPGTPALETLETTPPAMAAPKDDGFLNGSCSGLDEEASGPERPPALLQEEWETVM
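HEK-293-derived GP2 cells expressing PTHR1 and a GloSensor cAMP reporter, 3,000/well, plated overnight, given luciferin plus IBMX (each 0.5 mM as added) for 1 h at 37 °C, then compound for 1 h at 37 °C. Luminescence was read after 15 min at room temperature.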
BRCA1 expr act = BRCA1 expression activation. AID 624202. MCF7-BRCA1-FFLuc reporter, luminescence, 48 h; response scale: scaled: vehicle 0%, 10 µM genistein 100%. actives 1.1% (n = 380,000). Potency, µM (highest dose often 46.1 µM), inactives show top-dose activation, most hits filed as activators; note: potency is the fitted concentration of half-maximal effect; nearly all actives have a fitted effect of over 80% in size
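Activators of BRCA1 expression were detected as increased firefly luciferase luminescence in engineered MCF7 cells after 48 h compound incubation. Signals were scaled to genistein 10 microM as full activation.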
LDHA inh = blocks human lactate dehydrogenase A | P00338 | AID 1347041 | purified LDHA, NADH/diaphorase-resazurin fluorescence; stronger effect = lower value | activity change, % (values are at about 110 or 230 µM) | actives 0.15% (n = 480,000); in the data active = activity change below about -30%; inconclusive = mostly about -25% to -30%;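 note: plate controls were DMSO wells for no effect and wells without enzyme for full effect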
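Human LDH5 (2 nM) was incubated with 0.06 mM NADH and 0.2 mM pyruvate for 5 min at room temperature in Tris pH 7.4. Remaining NADH was coupled through diaphorase/resazurin, and resorufin fluorescence was read at 0 and 20 min.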
RGS4 inhibitor = blocks human RGS4-accelerated GTP hydrolysis | P49798 | Transcreener GDP fluorescence polarization, RGS4-accelerated GTP hydrolysis | Potency, µM (series often up to 114 µM), without a hit: at the highest dose activity change, negative = inhibition, usual class: inhibitors | actives 0.039% (n = 390,000); note: potency is the fitted concentration of half-maximal effect; % is set by controls: 0 for no effect and ±100 for the full control effect; nearly all actives have a fitted effect of over 75% in size
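MLSMR compounds (23 nl, pin-transferred) preincubated 10 min at room temperature with a 500nM (2x) first reagent, then RGS4 at 900nM (2x) plus Transcreener GDP mix added; fluorescence polarization (620/688 nm) read before and after 90 min at 30 °C.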
p53 reactivation = re-activators of mutant p53. H1299 p53-A138V BP100-luciferase reporter, luminescence, 24 h. Potency, µM (doses to about 92.2 µM), for the others: top-dose activity change, positive = activation, usual class: activators. actives 0.063% (n = 320,000); note: potency is the fitted concentration of half-maximal effect; % of control where 0% means no effect; nearly all actives have a fitted effect of over 45% in size
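p53-null H1299 cells stably carrying temperature-sensitive p53-A138V and a BP100-luciferase reporter were pinned with compounds (4-point, 1:5 series) and held 24 hrs at 37 deg C. Luminescence was read 10 min after detection reagent.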
* marks the source's active call; other numbers are inactive results; i = inactive; ? = inconclusive; · = no result given; [ ] = remark or other dose. Sampled rows, rich in hits. Any-hit rate of the full collection: about 1.1%. Unless noted, calls come from the whole dose curve; as a rule, active = well fitted curve in the direction sought with a large enough effect; inconclusive = small, poorly fitted or top-dose-only effect, or another doubt; inactive = no such curve, though single readings can be large; an effect the other way counts as inactive or inconclusive.

SMILES	PTHR1 ag	BRCA1 expr act	LDHA inh	RGS4 inhibitor	p53 reactivation
CC(C)C(=O)NC(Nc1cccc2ccccc12)C(Cl)(Cl)Cl (configuration not stated)	·	·	69.8	·	·
O=C(Nc1ccc(-n2ccc(C(F)(F)F)n2)cc1)c1cccs1	-17.4%	6.31µM*	-1.2	13.2%	4.4%
Cc1ccc(N2Cc3ccccc3C2=S)cc1	-24.8%	3.98µM*	-0.2	6.1%	?
NC(=O)C1CN(CC(=O)Nc2ccccc2Sc2ccc(Cl)cc2)c2ccccc2O1 (configuration not stated)	·	·	10.8	·	·
CC(/C=C/c1ccccc1F)=N\NC(=O)c1ccccc1	-4.3%	3.16µM*	-1.6	4.8%	?
CSc1cccc(NC(=O)COc2coc(CN3CCSCC3)cc2=O)c1	·	·	-37.9*	·	·
Cc1cc(NCc2ccccc2)n2ncc(-c3ccccc3)c2n1	-15.3%	?	1.2	1.5%	?
CC(=O)Nc1ccc2[nH]cc(C(C(=O)O)N3CCN(c4cc(C)c5ccccc5n4)CC3)c2c1 (configuration not stated)	·	·	1.2	·	·
O=C(CSc1nnc(C2CCCCC2)o1)Nc1ccccc1Cl	-37.0%	10µM*	-1.3	-20.6%	?
Fc1ccc(NC(=S)Nc2nccs2)cc1	-37.6%	3.16µM*	-2.2	?	?
O=C(Nc1ccc2c(c1)CCC2)c1c(F)cccc1Cl	-8.4%	5.01µM*	-4.0	7.2%	3.5%
COc1ccc(C(=O)Nc2ccc3oc(-c4cccc(Cl)c4)nc3c2)cc1	·	·	7.1	·	·
O=C(/C=C/c1ccccc1)NC(=O)c1ccccc1O	-91.2%	31.6%	12.8	4.0%	28.2µM*
Cc1sc2ncn(/N=C/c3cn(-c4ccccc4)nc3-c3ccccc3)c(=O)c2c1C	·	5.2%	0.7	12.5%	·
CCOc1cccc(/C=C(/C#N)C(=O)c2ccccc2OC)c1	·	·	0.9	·	·
O=C(O)c1ccccc1C(=O)Nc1ccc(-n2ccc(C(F)(F)F)n2)cc1	i	-3.8%	-3.7	-2.2%	1.5%
CCCC(=O)Nc1ccc2nc(SCCOc3ccccc3)sc2c1	i	·	4.4	2.0%	·
Cc1ccc(OCc2cc(C(=O)NC(C)Cc3cccnc3)no2)cc1C (configuration not stated)	-36.6%	90.3%	0.1	-1.4%	15.9%
O=C(O)c1ccc2noc(-c3ccccc3)c2c1	i	3.98µM*	4.3	0.0%	26.4%
Cc1ccccc1C(=O)NCCc1c[nH]c2ccccc12	·	·	5.8	·	·
O=C(NCc1ccccn1)c1ccc(N2CCCC2=O)cc1	-22.2%[57.5 µM]	12.6µM*	-2.8	27.3%	?
O=C(c1ccc(Br)cc1)c1coc2ccc(O)cc12	-14.1%	11.2µM*	6.7	0.3%	·
CC(C)CCNC(=O)C12CC3CC(C1)CC(c1ccccc1)(C3)C2	·	·	-1.9	·	·
O=C(OCc1nc(-c2cccc(Cl)c2)no1)c1ccccn1	·	·	-1.8	·	·
C=CCn1c(NCCN(C)C)nc2c1c(=O)[nH]c(=O)n2C	·	·	-12.4	·	·
SMILES	PTHR1 ag	BRCA1 expr act	LDHA inh	RGS4 inhibitor	p53 reactivation
CSc1ccc(/C=C2\COc3ccccc3C2=O)cc1	·	·	11.3	·	·
O=C(O)CNS(=O)(=O)c1ccc(Br)cc1	·	·	0.7	·	·
Cc1cccc(CNC(=O)c2ccc3nc(Cc4ccccc4F)oc3c2)n1	-45.4%	12.6µM*	-8.3	-4.1%	?
O=C(CC(SCc1ccco1)c1ccc(O)cc1)c1cccs1 (configuration not stated)	-35.7%[57.5 µM]	?	-5.5	-7.0%	?
CCCCOc1ccc(C2CCC(C(C)=O)C(C)C2)cc1 (configuration not stated)	-6.8%	10µM*	-8.2	9.7%	20.3%
CC1(C)CC(=O)C2=C(C1)OC(=O)CC2c1ccc2ccccc2c1 (configuration not stated)	·	·	-2.9	·	·
CCCCN1C(=O)c2[nH]nc(-c3ccccc3O)c2C1c1ccc(OCc2ccccc2)cc1 (configuration not stated)	21.6µM*	·	-2.5	14.0%	·
COc1ccc(OC)c2sc(N3CCN(C(=O)C4CCCCC4)CC3)nc12	·	·	-24.4	·	·
O=C(Nc1ccc2ncccc2c1)c1cccc(Br)c1	-21.1%	2.24µM*	-1.5	1.5%	·
